Tests used:
Assay in all cases: log2 ratio of Biotin-Ahx-Ub-VS probe labelling (fragment/DMSO); higher = less target engagement (more negative = stronger competition), active = hit call of the paper (q ≤ 0.05, log2 ratio ≤ -1)
Settings in all cases: compound concentration: 200 uM; treatment time: 3 h
[1] = molecular target: UniProt O00507
In short: (§1)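 Average log2 ratios of fragment over vehicle were obtained by unpaired t-test from global-median-normalised Spectronaut label-free quantities. Proteins with ≥2 unique peptides were included. HEK293T lysate (495 µg per sample) was treated in triplicate with fragment at 200 µM or vehicle for 3 h, then with Biotin-Ahx-Ub-VS at 0.5 µM final for 1 h, and labelled DUBs were NeutrAvidin-enriched and run by diaPASEF LC-MS/MS.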

[2] = molecular target: UniProt P51784
In short: as §1

[3] = molecular target: T1, UniProt Q5T2D3
T1 sequence (whole entry): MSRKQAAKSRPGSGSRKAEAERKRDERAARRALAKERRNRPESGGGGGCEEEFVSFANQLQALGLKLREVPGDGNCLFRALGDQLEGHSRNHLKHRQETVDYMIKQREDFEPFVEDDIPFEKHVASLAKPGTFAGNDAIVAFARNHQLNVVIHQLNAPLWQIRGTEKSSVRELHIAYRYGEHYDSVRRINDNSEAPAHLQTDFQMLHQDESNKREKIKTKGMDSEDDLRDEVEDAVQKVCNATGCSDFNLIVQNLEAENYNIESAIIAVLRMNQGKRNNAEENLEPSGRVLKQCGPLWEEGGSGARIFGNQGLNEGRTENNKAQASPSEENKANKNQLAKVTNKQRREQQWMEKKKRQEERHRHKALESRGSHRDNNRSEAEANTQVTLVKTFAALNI
In short: as §1

[4] = molecular target: T2, UniProt Q8TE49
T2 sequence (whole entry): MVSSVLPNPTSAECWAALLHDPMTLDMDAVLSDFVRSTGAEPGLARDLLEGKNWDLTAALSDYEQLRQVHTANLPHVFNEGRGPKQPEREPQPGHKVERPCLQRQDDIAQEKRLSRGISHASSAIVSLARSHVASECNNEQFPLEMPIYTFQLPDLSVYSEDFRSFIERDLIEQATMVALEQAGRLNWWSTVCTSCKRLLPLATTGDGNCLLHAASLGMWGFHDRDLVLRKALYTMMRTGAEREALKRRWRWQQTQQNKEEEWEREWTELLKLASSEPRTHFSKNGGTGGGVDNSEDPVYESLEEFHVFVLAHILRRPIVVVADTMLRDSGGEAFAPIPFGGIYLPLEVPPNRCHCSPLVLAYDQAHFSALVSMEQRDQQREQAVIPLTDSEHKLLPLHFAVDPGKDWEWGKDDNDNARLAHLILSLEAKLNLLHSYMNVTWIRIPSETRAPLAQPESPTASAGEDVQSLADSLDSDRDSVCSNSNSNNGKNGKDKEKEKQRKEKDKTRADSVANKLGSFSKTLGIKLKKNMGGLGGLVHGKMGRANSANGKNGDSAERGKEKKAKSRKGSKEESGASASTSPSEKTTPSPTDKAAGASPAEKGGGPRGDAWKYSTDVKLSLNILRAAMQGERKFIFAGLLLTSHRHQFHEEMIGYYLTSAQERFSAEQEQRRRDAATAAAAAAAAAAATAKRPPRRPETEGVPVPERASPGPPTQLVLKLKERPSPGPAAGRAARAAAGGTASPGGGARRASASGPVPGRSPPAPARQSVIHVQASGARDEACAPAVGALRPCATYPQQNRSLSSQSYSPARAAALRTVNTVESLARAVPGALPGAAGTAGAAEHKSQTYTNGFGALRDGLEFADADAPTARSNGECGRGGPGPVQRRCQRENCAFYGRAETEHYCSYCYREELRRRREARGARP
In short: as §1

[5] = molecular target: T3, UniProt Q9P2H5
T3 sequence (whole entry): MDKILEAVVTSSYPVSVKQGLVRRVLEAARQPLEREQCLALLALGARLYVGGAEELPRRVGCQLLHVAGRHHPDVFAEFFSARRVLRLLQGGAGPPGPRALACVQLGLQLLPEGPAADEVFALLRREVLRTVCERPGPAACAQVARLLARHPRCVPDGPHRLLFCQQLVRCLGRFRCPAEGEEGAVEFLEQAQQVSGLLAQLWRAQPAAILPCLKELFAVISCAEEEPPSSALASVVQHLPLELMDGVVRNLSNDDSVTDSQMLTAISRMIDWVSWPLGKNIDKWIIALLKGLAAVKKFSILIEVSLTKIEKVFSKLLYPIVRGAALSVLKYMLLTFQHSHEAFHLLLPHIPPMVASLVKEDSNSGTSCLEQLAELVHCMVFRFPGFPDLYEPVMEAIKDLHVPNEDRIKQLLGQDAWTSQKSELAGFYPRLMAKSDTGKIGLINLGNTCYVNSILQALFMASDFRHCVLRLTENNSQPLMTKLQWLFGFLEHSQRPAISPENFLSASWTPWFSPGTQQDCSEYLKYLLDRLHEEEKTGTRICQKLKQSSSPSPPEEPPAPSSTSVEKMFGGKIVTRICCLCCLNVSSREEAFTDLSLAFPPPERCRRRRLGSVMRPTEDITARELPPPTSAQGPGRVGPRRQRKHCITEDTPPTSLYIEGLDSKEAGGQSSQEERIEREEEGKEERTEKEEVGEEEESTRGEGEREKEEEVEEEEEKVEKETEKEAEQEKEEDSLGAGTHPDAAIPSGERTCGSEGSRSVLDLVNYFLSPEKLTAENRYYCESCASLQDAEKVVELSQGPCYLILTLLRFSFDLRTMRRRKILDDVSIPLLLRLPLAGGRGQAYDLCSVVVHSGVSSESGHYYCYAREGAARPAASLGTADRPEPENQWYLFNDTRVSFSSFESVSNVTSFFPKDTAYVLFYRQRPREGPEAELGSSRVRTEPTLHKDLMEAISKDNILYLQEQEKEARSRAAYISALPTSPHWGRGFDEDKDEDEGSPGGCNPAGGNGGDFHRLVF
In short: as §1

[6] = molecular target: T4, UniProt Q9UGI0
T4 sequence (whole entry): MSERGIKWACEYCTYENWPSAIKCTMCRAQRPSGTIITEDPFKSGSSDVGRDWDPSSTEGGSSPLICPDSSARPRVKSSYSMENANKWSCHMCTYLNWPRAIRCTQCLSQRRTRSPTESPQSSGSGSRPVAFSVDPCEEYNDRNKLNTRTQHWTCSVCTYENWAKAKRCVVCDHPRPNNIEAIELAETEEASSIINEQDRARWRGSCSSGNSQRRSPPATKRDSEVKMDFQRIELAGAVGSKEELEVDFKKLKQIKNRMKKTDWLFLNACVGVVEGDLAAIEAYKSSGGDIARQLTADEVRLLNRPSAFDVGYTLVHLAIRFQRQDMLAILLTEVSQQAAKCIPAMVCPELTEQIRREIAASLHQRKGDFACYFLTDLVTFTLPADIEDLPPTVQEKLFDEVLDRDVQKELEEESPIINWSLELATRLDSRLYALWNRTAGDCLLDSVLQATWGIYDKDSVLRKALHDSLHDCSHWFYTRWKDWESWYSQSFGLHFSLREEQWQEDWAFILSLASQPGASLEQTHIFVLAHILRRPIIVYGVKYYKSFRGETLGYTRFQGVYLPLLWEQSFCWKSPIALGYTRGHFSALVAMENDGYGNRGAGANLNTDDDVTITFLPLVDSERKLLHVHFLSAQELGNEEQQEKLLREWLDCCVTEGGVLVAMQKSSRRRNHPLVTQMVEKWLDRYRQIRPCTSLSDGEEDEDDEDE
In short: as §1

[7] = molecular target: T5, YOD1 (UniProt Q5VVQ6)
T5 sequence (whole entry): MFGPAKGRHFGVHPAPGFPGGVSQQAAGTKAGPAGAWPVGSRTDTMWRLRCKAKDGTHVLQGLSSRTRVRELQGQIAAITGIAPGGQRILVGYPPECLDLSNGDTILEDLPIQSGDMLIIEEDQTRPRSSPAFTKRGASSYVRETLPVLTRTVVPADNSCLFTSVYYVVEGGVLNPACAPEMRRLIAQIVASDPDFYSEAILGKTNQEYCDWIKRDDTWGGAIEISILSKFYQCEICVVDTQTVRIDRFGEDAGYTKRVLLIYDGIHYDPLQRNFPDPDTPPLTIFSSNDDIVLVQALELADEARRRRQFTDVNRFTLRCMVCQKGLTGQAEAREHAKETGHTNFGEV
In short: as §1

Measured: log2 ratio of Biotin-Ahx-Ub-VS probe labelling

Chain of UniProt O00507 (O00507 whole entry, the tested form may be a part): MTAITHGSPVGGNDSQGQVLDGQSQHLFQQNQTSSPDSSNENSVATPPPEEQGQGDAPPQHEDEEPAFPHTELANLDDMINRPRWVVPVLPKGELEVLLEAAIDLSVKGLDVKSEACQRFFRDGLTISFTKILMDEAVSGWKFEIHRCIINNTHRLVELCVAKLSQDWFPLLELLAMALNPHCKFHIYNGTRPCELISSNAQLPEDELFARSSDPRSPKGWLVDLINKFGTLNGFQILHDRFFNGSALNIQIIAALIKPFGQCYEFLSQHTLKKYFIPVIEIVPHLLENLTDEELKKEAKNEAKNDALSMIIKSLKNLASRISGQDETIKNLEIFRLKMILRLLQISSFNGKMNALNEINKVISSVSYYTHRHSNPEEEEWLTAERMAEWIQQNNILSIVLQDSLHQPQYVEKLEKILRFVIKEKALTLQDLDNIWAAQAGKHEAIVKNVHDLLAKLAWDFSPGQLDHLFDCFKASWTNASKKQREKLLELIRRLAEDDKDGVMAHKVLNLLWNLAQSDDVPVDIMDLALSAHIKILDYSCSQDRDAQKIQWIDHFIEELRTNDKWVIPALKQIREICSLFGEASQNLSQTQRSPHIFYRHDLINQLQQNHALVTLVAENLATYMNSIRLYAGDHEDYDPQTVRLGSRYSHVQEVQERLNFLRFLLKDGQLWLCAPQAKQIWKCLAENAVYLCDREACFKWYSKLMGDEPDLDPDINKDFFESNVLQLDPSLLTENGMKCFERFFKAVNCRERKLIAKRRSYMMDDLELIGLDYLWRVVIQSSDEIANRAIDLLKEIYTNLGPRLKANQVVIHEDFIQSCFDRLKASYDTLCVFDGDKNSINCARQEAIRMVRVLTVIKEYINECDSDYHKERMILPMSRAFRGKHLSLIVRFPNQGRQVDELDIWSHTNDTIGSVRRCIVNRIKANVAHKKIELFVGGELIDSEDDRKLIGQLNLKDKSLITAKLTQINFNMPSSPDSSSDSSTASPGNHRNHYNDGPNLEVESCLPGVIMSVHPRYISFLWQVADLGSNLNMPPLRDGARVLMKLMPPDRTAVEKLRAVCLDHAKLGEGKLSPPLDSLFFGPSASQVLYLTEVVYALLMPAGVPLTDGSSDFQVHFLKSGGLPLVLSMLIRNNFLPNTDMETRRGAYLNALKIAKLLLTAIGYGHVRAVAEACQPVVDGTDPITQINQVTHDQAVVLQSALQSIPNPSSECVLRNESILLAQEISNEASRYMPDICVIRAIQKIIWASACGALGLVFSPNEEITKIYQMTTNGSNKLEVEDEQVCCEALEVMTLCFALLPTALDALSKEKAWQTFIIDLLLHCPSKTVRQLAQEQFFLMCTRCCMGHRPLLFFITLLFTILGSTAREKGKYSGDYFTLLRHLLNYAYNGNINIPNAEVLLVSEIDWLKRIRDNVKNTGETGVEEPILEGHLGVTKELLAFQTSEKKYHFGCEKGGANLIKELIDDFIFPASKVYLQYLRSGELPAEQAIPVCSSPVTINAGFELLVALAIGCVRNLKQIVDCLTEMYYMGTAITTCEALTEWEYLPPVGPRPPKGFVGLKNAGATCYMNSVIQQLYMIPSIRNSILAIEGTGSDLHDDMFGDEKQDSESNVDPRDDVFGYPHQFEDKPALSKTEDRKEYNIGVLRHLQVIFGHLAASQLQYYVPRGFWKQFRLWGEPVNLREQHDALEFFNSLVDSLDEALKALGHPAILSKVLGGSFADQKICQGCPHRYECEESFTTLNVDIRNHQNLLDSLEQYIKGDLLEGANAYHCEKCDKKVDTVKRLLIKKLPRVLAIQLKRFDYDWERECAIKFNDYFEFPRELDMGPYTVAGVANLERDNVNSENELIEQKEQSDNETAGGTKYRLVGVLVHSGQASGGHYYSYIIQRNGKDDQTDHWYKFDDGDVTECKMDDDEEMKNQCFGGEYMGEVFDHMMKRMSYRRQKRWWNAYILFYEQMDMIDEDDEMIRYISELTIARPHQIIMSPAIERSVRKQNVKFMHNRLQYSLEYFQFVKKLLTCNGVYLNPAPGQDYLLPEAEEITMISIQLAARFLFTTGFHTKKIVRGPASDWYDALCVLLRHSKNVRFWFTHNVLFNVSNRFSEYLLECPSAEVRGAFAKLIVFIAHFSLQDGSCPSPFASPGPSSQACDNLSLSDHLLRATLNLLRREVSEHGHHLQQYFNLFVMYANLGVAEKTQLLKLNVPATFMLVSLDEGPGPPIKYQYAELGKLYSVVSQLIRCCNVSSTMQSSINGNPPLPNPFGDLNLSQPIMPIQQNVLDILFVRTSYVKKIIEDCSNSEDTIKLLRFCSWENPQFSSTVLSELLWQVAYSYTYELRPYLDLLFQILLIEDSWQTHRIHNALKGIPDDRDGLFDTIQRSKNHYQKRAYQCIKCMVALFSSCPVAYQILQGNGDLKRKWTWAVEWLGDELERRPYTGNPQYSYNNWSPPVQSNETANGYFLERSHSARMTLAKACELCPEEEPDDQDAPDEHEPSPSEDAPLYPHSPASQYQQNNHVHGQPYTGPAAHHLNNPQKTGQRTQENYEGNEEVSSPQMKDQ
Chain of UniProt P51784 (P51784 whole entry): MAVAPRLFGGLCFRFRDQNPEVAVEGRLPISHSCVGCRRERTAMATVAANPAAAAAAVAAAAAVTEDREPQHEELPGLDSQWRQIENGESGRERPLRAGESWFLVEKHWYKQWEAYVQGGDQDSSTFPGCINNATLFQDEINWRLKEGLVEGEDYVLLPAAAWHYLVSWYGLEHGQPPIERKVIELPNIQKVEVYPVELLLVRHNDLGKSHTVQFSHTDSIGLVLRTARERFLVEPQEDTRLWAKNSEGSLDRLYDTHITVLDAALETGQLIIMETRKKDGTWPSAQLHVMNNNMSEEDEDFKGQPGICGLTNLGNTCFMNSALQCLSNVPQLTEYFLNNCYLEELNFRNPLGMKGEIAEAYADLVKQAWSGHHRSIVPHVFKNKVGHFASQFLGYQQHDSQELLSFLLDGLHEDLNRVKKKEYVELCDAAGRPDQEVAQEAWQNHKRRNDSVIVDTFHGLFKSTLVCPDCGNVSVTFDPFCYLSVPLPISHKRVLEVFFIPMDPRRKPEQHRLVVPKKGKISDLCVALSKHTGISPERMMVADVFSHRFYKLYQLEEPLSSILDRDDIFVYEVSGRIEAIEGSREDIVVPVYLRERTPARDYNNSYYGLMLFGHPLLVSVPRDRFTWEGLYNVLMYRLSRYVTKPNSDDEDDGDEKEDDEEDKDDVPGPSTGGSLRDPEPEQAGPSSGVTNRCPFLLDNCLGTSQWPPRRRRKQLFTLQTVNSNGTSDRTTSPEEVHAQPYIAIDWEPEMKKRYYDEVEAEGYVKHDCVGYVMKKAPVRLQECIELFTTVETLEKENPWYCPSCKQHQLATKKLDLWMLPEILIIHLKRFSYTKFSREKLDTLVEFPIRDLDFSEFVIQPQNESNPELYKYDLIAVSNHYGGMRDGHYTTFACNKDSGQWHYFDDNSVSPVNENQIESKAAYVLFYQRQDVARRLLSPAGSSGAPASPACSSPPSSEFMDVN

N#Cc1ccc(CNC(=O)CCl)cc1
inactive: [1] -0.0509 | [2] -0.059 | [3] -0.00706 | [4] -0.236 | [5] -0.0879 | [6] -0.592 | [7] -0.136

Cl.O=C(CCl)N1CCC(n2nc3ccccc3n2)CC1
inactive: [1] -0.531 | [2] -0.268 | [3] -0.193 | [4] -0.712 | [5] -0.415 | [6] -0.422 | [7] -0.0827

NC(=O)C(Cc1ccccc1)NC(=O)CCl (centres undefined)
inactive: [1] 0.191 | [2] -0.0194 | [3] -0.105 | [4] -0.102 | [5] -0.193 | [6] -0.398 | [7] 0.0228

Cl.O=C(CN1CCN(C(=O)CCl)CC1)Nc1ccc(F)cc1
inactive: [1] 0.543 | [2] 0.0839 | [3] -0.013 | [4] -0.19 | [5] -0.164 | [6] -0.166 | [7] 0.204

Cc1ncc2c(n1)CCN(C(=O)CCl)C2
inactive: [1] 0.136 | [2] 0.000874 | [3] -0.239 | [4] -0.624 | [5] -0.422 | [6] -0.458 | [7] 0.165

O=C(CCl)N1CCOC2(CCC2)CC1
inactive: [1] -0.268 | [2] -0.147 | [3] -0.0132 | [4] -0.472 | [5] -0.184 | [7] -0.0502
active: [6] -1.19

CN1C(=O)c2ccc(NC(=O)CCl)cc2C1=O
inactive: [1] -0.092 | [2] -0.0657 | [3] -0.265 | [5] -0.23 | [6] -0.559 | [7] -0.0267
active: [4] -1.43

Cc1cccc(C(CNC(=O)CCl)N2CCOCC2)c1.Cl (centres undefined)
inactive: [1] 0.29 | [2] -0.0777 | [3] -0.329 | [4] -0.249 | [5] -0.237 | [6] 0.0449 | [7] -0.28

O=C(CCl)NCc1ccc(N2CCOCC2)c(F)c1
inactive: [1] 0.631 | [2] 0.16 | [3] -0.134 | [4] -0.275 | [5] -0.291 | [6] -0.051 | [7] 0.276

Cc1c(NC(=O)CCl)c(=O)n(-c2ccccc2)n1C
inactive: [1] 0.221 | [2] -0.106 | [3] -0.105 | [4] -0.377 | [5] -0.286 | [6] 0.0727 | [7] -0.128

Cc1nc(-c2cccc(NC(=O)CCl)c2)cs1
inactive: [1] -0.692 | [2] -0.269 | [3] -0.317 | [4] -0.655 | [5] -0.193 | [7] -0.369
active: [6] -1.43

C[C@H]1CN(C(=O)CCl)CCN1C(=O)c1cnn(C)c1.Cl
inactive: [1] 0.326 | [2] 0.00812 | [3] -0.292 | [4] -0.57 | [5] -0.408 | [6] 0.189 | [7] 0.0183

Cc1cccc(N2CCC(NC(=O)CCl)C2=O)c1 (centres undefined)
inactive: [1] 0.294 | [2] -0.28 | [3] -0.334 | [4] -0.961 | [5] -0.395 | [6] -0.883 | [7] -0.459

CCCn1nccc1NC(=O)CCl
inactive: [1] -0.381 | [2] -0.0768 | [3] -0.0284 | [5] -0.452 | [6] -0.251 | [7] -0.159
active: [4] -1.02

O=C(CCl)NC1(c2ccc3c(c2)OCCO3)CCCC1
inactive: [1] -0.152 | [2] -0.000106 | [3] -0.339 | [4] -0.447 | [5] -0.3 | [6] -0.26 | [7] -0.199

CC(=O)C1CCCCN1C(=O)CCl (centres undefined)
inactive: [1] 0.17 | [2] 0.028 | [3] -0.0455 | [4] -0.492 | [5] -0.14 | [6] 0.121 | [7] -0.0382

N#Cc1ccccc1N1CCN(C(=O)CCl)CC1
inactive: [1] -0.534 | [2] -0.515 | [3] -0.687 | [5] -0.617 | [7] -0.448
active: [4] -1.29 | [6] -2.22

Reference: the supplement of paper PMC11732987, “Enantioselective OTUD7B fragment discovery through chemoproteomics screening and high-throughput optimisation” (Communications Chemistry, 2025)
